Consider 40 compounds from PubChem BioAssay (Tox21).

Results filed as inconclusive are left out. A call without a number means that no potency is given here. Unmarked numbers belong to inactive results. Activity calls are given as the source filed them. Calls come from the whole dose curve; as a rule, active = well fitted inhibition curve with a large enough effect in the repeat runs; inconclusive = weak or mixed curves; inactive = flat fitted curve, though single readings scatter.
Potency is the fitted concentration of half-maximal effect.

For this experiment, the target named is Voltage-gated inwardly rectifying potassium channel KCNH2 (Homo sapiens) (UniProt Q12809). Put plainly: Human Ether-a-go-go-Related Gene (hERG) channel small molecule antagonists: fluorescence cell-based qHTS assay (AID 1671200). Note: nearly all actives have a fitted effect of over 50% in size. Conditions: hERG-U2OS cells, FluxOR thallium flux fluorescence; series mostly up to 76.8 µM. An excerpt: National Center for Advancing Translational Sciences [NCATS]
Voltage-gated inwardly rectifying potassium channel KCNH2 (Homo sapiens), sequence (Q12809 whole entry, looked up): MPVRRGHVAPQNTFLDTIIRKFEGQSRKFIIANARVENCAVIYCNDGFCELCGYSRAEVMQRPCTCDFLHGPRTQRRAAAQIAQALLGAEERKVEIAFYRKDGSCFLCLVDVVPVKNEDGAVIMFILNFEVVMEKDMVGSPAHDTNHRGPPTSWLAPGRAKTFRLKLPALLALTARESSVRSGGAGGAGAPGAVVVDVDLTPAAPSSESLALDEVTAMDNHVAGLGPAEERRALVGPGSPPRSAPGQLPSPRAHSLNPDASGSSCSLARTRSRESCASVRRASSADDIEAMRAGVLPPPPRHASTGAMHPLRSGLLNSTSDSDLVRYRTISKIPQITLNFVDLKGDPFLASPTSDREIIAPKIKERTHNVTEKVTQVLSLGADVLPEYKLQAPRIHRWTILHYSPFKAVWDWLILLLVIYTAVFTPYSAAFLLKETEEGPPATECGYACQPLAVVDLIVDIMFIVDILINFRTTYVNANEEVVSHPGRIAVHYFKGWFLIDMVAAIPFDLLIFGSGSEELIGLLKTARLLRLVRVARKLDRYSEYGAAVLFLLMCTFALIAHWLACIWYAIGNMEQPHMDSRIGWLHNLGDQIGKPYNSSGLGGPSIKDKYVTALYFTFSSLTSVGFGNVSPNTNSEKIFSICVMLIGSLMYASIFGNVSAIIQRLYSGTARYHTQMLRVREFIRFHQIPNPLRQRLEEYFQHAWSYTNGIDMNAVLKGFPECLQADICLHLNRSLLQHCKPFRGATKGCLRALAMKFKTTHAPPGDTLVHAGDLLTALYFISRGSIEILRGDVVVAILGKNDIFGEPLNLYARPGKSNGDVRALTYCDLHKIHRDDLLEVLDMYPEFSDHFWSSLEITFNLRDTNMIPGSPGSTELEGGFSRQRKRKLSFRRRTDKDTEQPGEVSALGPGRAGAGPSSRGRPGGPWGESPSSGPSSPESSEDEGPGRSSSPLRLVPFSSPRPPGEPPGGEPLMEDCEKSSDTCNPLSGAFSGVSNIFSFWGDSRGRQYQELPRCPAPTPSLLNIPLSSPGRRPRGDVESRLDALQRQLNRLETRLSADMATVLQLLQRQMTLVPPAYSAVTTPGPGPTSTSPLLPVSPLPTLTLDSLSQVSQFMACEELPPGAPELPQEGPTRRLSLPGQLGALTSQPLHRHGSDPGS
U.S. Environmental Protection Agency [EPA]
National Institutes of Environmental Health Sciences [NIEHS]
National Toxicology Program [NTP]
U.S. Food and Drug Administration [FDA]
Mutations in the hERG channel cause Long QT (LQT) syndrome. LQT syndrome is a cardiac disorder which can cause ventricle arrhythmia and sudden death. Additionally, compounds which block the hERG channel can cause acquired LQT syndrome. Several FDA approved drugs have been removed from the market due to their hERG blocking activity. A cell-based hERG channel inhibition assay can be used to screen chemical compounds that inhibit hERG channel. This assay measures hERG channel activity using thallium ions as surrogate ions to measure potassium into the cells.
Tox21 Assay Protocol Summary:
hERG-U2OS cells were resuspended in culture medium and dispensed into 1536-well, black wall/clear-bottom plates at 1000cells/well/3uL using a Multidrop Combi dispenser (Thermo Fisher, Waltham, MA). After plates were incubated at 37 C overnight, 3 uL of Loading Buffer provided by FluxOR II Potassium Ion Channel Assay kit (Thermo, Carlsbad, CA) was added to each well. The assay plates were then incubated at room temperature in the dark for 1h. […] After the assay plates were incubated at room temperature for 10 min, 1 uL of Stimulus Buffer provided by FluxOR II Potassium Ion Channel Assay kit was added into each well and fluorescence intensity (480nm excitation/540nm emission) was continuously measured for 2 min at 1 second intervals using a Functional Drug Screening System (FDSS) 7000EX kinetic plate reader (Hamamatsu, Japan).
As for `Cc1nc2ccccc2s1`, the Potency result is “inactive”.

In the case of `CCOC(=O)C(C)Oc1ccc(Oc2nc3ccc(Cl)cc3o2)cc1` (stereo not given), the Potency is 34.7 µM (active).

Consider `CCC(C)=O`, for which the Potency entry was “inactive”.

With `CCOC(=O)OCC`, the Potency entry was “inactive”.

With `C=CCOC(=O)/C=C\C(=O)OCC=C`, the Potency result is “inactive”.

Turning to `CCOC(=O)/C=C/C(=O)O`, the Potency entry is “inactive”.

For the compound `COc1ccccc1N=Nc1c(S(=O)(=O)O)cc2cc(S(=O)(=O)O)cc(NC(C)=O)c2c1O`, the Potency result was “inactive”.

With `CCCCC(=O)O[C@]1(C(=O)CO)CC[C@H]2[C@@H]3CCC4=CC(=O)CC[C@]4(C)[C@H]3[C@@H](O)C[C@@]21C`, the Potency entry is “inactive”.

For the compound `CCCCCCCC/C=C\CCCCCCCC(=O)OC`, the Potency result is “inactive”.

On to `Fc1ccccc1[C@@H](F)COC1CCC(Nc2ncnc3[nH]ncc23)CC1` (stereo not given in full), for which the Potency result is “inactive”.

Take `CN(C)C(=O)Nc1ccc(Oc2ccc(Cl)cc2)cc1`: the Potency entry was “inactive”.

As for `O=C(O)c1cccc(O)c1`, the Potency entry is “inactive”.

As for `CC1=CC(=O)CC(C)(C)C1(O)/C=C/C(C)=C\C(=O)O` (stereo not given), the Potency result is “inactive”.

For the compound `CCCCCCCCCCOS(=O)(=O)O`, the Potency result is “inactive”.

`CC1CN(c2cc3c(cc2F)c(=O)c(C(=O)O)cn3-c2ccc(F)cc2F)CCN1` (stereo not given): the activity change, negative = inhibition was 3.92% [at 6.97 µM].

`CCCCC(CC)CNCC(CC)CCCC` (stereo not given): the Potency entry was “inactive”.

On to `CC[C@H](NC(=O)c1cc(F)ccc1NS(=O)(=O)c1cccc2cccnc12)c1ccccc1`, for which the Potency entry is “inactive”.

For `CCOC(=O)c1ccccc1C`, the Potency result was “inactive”.

As for `CCOC(=O)c1ccccc1OC`, the Potency entry was “inactive”.

Turning to `c1ccc(COCc2ccccc2)cc1`, the Potency result was “inactive”.

Take `C=CC(C)(C)CC(=O)OC`: the Potency entry is “inactive”.

Turning to `CN1CCCN=C1/C=C/c1cccs1`, the Potency entry is “inactive”.

Take `Cc1ccc(/C=N/n2c(-c3ccccc3)csc2=S)cc1`: the Potency result was “inactive”.

Take `CCCCCCCCCCCC(=O)[O][Sn]([CH2]CCC)([CH2]CCC)[O]C(=O)CCCCCCCCCCC`: the Potency entry is “inactive”.

In the case of `CO[Si](C)(OC)OC`, the Potency result is “inactive”.

For `CCCc1c(OCCCOc2ccc(OCC(=O)O)cc2)ccc(C(C)=O)c1O`, the Potency entry is “inactive”.

Consider `C[Si]1(C)O[Si](C)(C)O[Si](C)(C)O1`, for which the Potency result was “inactive”.

With `NC(=O)Nc1ccc(Cl)c(Cl)c1`, the Potency entry is “inactive”.

As for `CC(C)(C)C(=O)C(Oc1ccc(Cl)cc1)n1ccnc1` (stereo not given), the Potency result was “inactive”.

As to `NC(=O)N(O)[C@@H]1COc2cc(OCc3ccccc3)ccc21`, the Potency result was “inactive”.

Consider `C/C(=N/NC(=O)c1ccncc1)C(=O)O`, for which the Potency entry was “inactive”.

On to `Cc1nc2ccccn2c(=O)c1CCN1CCC(C(=O)c2ccc(F)cc2)CC1`, for which the Potency was 9.52 µM (active).

As for `CCCCC(CC)COC(=O)COc1ccc(Cl)cc1C` (stereo not given), the Potency entry is “inactive”.

`CC(=O)N(c1onc(C)c1C)S(=O)(=O)c1ccc(N)cc1`: the Potency entry is “inactive”.

Take `CNC(=O)N(c1ccccc1)c1ccccc1`: the Potency entry is “inactive”.

`Cc1cnc(C)c(C)n1`: the Potency entry is “inactive”.

With `COCc1c(C(C)C)nc(C(C)C)c(/C=C/[C@@H](O)C[C@@H](O)CC(=O)O)c1-c1ccc(F)cc1`, the Potency entry is “inactive”.

Regarding `CC(=O)[C@H]1CC[C@H]2[C@@H]3C=CC4=CC(=O)CC[C@@]4(C)[C@@H]3CC[C@]12C`, the Potency entry is “inactive”.

With `COC(=O)c1cc(S(N)(=O)=O)ccc1OC`, the Potency result was “inactive”.

Consider `CN1CCN(c2c(F)cc3c(=O)c(C(=O)O)cn4c3c2OCN4C)CC1`, for which the activity change, negative = inhibition was -1.8% [at 15.8 µM].
